The test system of one assay is LXRa:RXRa (NR concentration 270 nM, RXRa partner concentration 90 nM). Kind of assay: PBM binding z-score (relative to random genomic background probes); higher = stronger binding; sequences stand for … in GC…GCGATTGACAGCGTAGAATGAAGG
The method, boiled down: (§1)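 The probes on custom Agilent 4×180K protein-binding microarrays were double-stranded, with 34-nt variable regions bearing direct-repeat seeds, single-nucleotide variants, half-site ablations and random human genomic background sequences. Incubation lasted 1 h with ligand-free nuclear receptor dimers in PBS pH 7.4, 2% milk, 0.02% Triton X-100, 1 mM DTT, 0.2 mg/mL BSA and 0.4 mg/ml salmon testes DNA. Antibodies against each partner (one per run) detected bound dimers, and fluorescence scans were regression-normalized. Binding z-scores take the random background probes as reference.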
In turn, ATCTCTAGGTAAAGATAGTTCGGTGAATGCAAAT registered a PBM binding z-score of 1.18.

TCTAGCAGTCCAGAGGGTCACTCAAGAGGTACGG: the PBM binding z-score came out at 0.962.

In turn, CCTAGCAGGCCAATCTGGGACACTCAAGGCTTGA yielded a PBM binding z-score of -0.43.

In the case of TCTGACAGGTGAAGGTAACTCAGGTACGCAGTCG, the PBM binding z-score was 1.97.

As for TATACAGGCTCAAAGGCCAGAGTACGAATGTCGA, the PBM binding z-score stood at 0.0342.

GGAACGAGGGCATTCGAGTTAATAGCATGGCGAT came in with a PBM binding z-score of 1.05.

CCTACTGGGCCAATGGTCATTGATTCCAATGCTC displayed a PBM binding z-score of -0.68.

The sequence GCTGCTAGGTCAACTGATGGTCGGCTAAAGCTCG returned a PBM binding z-score of 3.08.

For ACTCGGAGGACCAAGGTCAGAGCTACGCCAGTGA, the PBM binding z-score was found to be 0.987.

As for GGAACGAAGGCAAAGTTGATAGCATCTGTCGACG, the PBM binding z-score was -0.726.

GGAACGAGGGCATGCGAGTTGATAGCATGGCGAT registered a PBM binding z-score of 0.468.

Turning to TCTTGTAGATCACGCAGGTTAAGAAAGCCTGAGT, the PBM binding z-score is 0.539.

In the case of TCTTGTAGAACAAGCAGGTTAAGAAAGCCTGAGT, the PBM binding z-score is -0.117.

AATACCGGGTCATCGTAGGCCAGAGTACGCACAG gave a PBM binding z-score of 5.51.

With CCTAGCAGGCCAATCTGAGTCACTCAAGGCTTGA, the PBM binding z-score is -0.573.

Sequence AGTCAAAGTTCATCTAGGTAAGGTAAGATATGCT had a PBM binding z-score of 6.16.

AGAACAAGGGCAATGAGTTGATAGCACGGGTGGC registered a PBM binding z-score of 0.0784.

CAAACTAGGGCACAGAGGTCAAAGTCCGTGCGTA: the PBM binding z-score turned out to be 5.41.

On to ATCGAAAGGTCGACGGGGTGAGTATACACCGTTT, for which the PBM binding z-score came out at 3.54.

On to TAGCCGAGGTCATGGGCCAGTATACCACGCGAAC, for which the PBM binding z-score is 5.96.

Sequence TCTAGTTGGTCACGGAGGTAACACACGACGGGTA came in with a PBM binding z-score of 0.13.

Consider CCTACTGGGCCAGGGTCATTGATCAGTCAAAGCA, for which the PBM binding z-score came to 2.16.

For the sequence TCTGCTAGGTCAACGATGGACAGCTAATCTGCTA, the PBM binding z-score worked out at 2.24.

TCATATAGGTAAAGGTTAAAGTCGAACGATATGA registered a PBM binding z-score of 3.83.

The sequence ACTAGTAGGCCAAGTTTGGGTCACTCAAACAAAG displayed a PBM binding z-score of 0.0962.

On to TCTTGTAGAACAGCAGGTTAAGAAAGCTGGCCAA, for which the PBM binding z-score was -0.235.

CCTATTAGTTGACCATAAGGGCTACCGAAGCTCG: the PBM binding z-score was 0.0436.

Sequence GCAGACAGGTGAAACGCGGGTAACTCAGGGTGGC returned a PBM binding z-score of 0.351.

As for CCTAGTTGGTCAGGAGGTCAAACACCGGATATGA, the PBM binding z-score was determined as 4.4.

As for TCGAGTAGGTTACAAATGGGGCATTCAGCTTTCT, the PBM binding z-score amounted to 1.08.

Turning to GCTGCTAGGTCAGGTAGGTCAGCTAACGGGTACG, the PBM binding z-score is 1.72.

In the case of CCTAGTTGGTGAAGGTCACACACGCTATAGGTAC, the PBM binding z-score was 3.37.

For CTACCAAGGTGAACAAGGCCGTTGATTACTATTC, the PBM binding z-score amounted to 0.209.

On to TATACAGGGTCAAAGGCCAGAGTCCGAATGTCGA, for which the PBM binding z-score is 6.06.

Consider CGTCCAAGGTCAAAGGTCAGTGTAGAGATGACGG, for which the PBM binding z-score was determined as 7.04.

With GTACGAAGGTGAATAGGTCGTTGATGAGTAGGCG, the PBM binding z-score was found to be 0.661.

As for CCTTACGGGTCAAGGTTATAGTACGGGTGGTACG, the PBM binding z-score amounted to 3.88.

On to ACAATGAGGTTATTAAGATCAGGGAATTGCGGTC, for which the PBM binding z-score came to 1.7.

TCGAGTAGGTTACCAATGGGGCACTCAGCTTTCT yielded a PBM binding z-score of 0.466.

Regarding CCTACTGGGCCATTCAGAGGTCCTTGATCATATG, the PBM binding z-score is -0.572.

Another assay concerns LXRa homodimer (NR concentration 270 nM). The assay is described as above. In outline: as §1
With ATCTCTAGGTAAAGATAGTTCGGTGAATGCAAAT, the PBM binding z-score amounted to 0.268.

The sequence TCTAGCAGTCCAGAGGGTCACTCAAGAGGTACGG gave a PBM binding z-score of -0.326.

Consider CCTAGCAGGCCAATCTGGGACACTCAAGGCTTGA, for which the PBM binding z-score is -0.779.

TCTGACAGGTGAAGGTAACTCAGGTACGCAGTCG yielded a PBM binding z-score of -0.123.

Consider TATACAGGCTCAAAGGCCAGAGTACGAATGTCGA, for which the PBM binding z-score was -0.184.

GGAACGAGGGCATTCGAGTTAATAGCATGGCGAT yielded a PBM binding z-score of -0.476.

CCTACTGGGCCAATGGTCATTGATTCCAATGCTC had a PBM binding z-score of -0.691.

As to GCTGCTAGGTCAACTGATGGTCGGCTAAAGCTCG, the PBM binding z-score came out at 0.00529.

In turn, ACTCGGAGGACCAAGGTCAGAGCTACGCCAGTGA registered a PBM binding z-score of -0.312.

GGAACGAAGGCAAAGTTGATAGCATCTGTCGACG returned a PBM binding z-score of -0.64.

The sequence GGAACGAGGGCATGCGAGTTGATAGCATGGCGAT came in with a PBM binding z-score of -0.615.

The sequence TCTTGTAGATCACGCAGGTTAAGAAAGCCTGAGT came in with a PBM binding z-score of -0.162.

On to TCTTGTAGAACAAGCAGGTTAAGAAAGCCTGAGT, for which the PBM binding z-score was -0.158.

In turn, AATACCGGGTCATCGTAGGCCAGAGTACGCACAG gave a PBM binding z-score of 1.68.

For CCTAGCAGGCCAATCTGAGTCACTCAAGGCTTGA, the PBM binding z-score was -0.759.

Sequence AGTCAAAGTTCATCTAGGTAAGGTAAGATATGCT had a PBM binding z-score of 5.26.

AGAACAAGGGCAATGAGTTGATAGCACGGGTGGC gave a PBM binding z-score of -0.454.

Sequence CAAACTAGGGCACAGAGGTCAAAGTCCGTGCGTA yielded a PBM binding z-score of 5.74.

ATCGAAAGGTCGACGGGGTGAGTATACACCGTTT gave a PBM binding z-score of 0.287.

In turn, TAGCCGAGGTCATGGGCCAGTATACCACGCGAAC yielded a PBM binding z-score of 0.925.

For TCTAGTTGGTCACGGAGGTAACACACGACGGGTA, the PBM binding z-score was -0.316.

In turn, CCTACTGGGCCAGGGTCATTGATCAGTCAAAGCA yielded a PBM binding z-score of 0.0124.

Sequence TCTGCTAGGTCAACGATGGACAGCTAATCTGCTA yielded a PBM binding z-score of -0.31.

Turning to TCATATAGGTAAAGGTTAAAGTCGAACGATATGA, the PBM binding z-score came to 0.888.

The sequence ACTAGTAGGCCAAGTTTGGGTCACTCAAACAAAG displayed a PBM binding z-score of -0.261.

With TCTTGTAGAACAGCAGGTTAAGAAAGCTGGCCAA, the PBM binding z-score is -0.708.

Sequence CCTATTAGTTGACCATAAGGGCTACCGAAGCTCG showed a PBM binding z-score of 0.338.

For the sequence GCAGACAGGTGAAACGCGGGTAACTCAGGGTGGC, the PBM binding z-score was -0.771.

With CCTAGTTGGTCAGGAGGTCAAACACCGGATATGA, the PBM binding z-score came to 3.59.

TCGAGTAGGTTACAAATGGGGCATTCAGCTTTCT: the PBM binding z-score was -0.216.

Sequence GCTGCTAGGTCAGGTAGGTCAGCTAACGGGTACG returned a PBM binding z-score of 0.0186.

Consider CCTAGTTGGTGAAGGTCACACACGCTATAGGTAC, for which the PBM binding z-score was determined as 1.45.

As for CTACCAAGGTGAACAAGGCCGTTGATTACTATTC, the PBM binding z-score was -0.224.

TATACAGGGTCAAAGGCCAGAGTCCGAATGTCGA: the PBM binding z-score worked out at 2.35.

The sequence CGTCCAAGGTCAAAGGTCAGTGTAGAGATGACGG yielded a PBM binding z-score of 3.99.

As to GTACGAAGGTGAATAGGTCGTTGATGAGTAGGCG, the PBM binding z-score was -0.364.

CCTTACGGGTCAAGGTTATAGTACGGGTGGTACG yielded a PBM binding z-score of 0.501.

Sequence ACAATGAGGTTATTAAGATCAGGGAATTGCGGTC registered a PBM binding z-score of 0.283.

Turning to TCGAGTAGGTTACCAATGGGGCACTCAGCTTTCT, the PBM binding z-score was -1.03.

With CCTACTGGGCCATTCAGAGGTCCTTGATCATATG, the PBM binding z-score was -0.215.

Source of the values: the supplement of paper PMC6555819.
